An excerpt weighted towards active compounds, which were near 4% of everything screened.
FBA Mtb inh – Mtb fructose-bisphosphate aldolase inhibition; inhibition, % at 1 µM; P9WQA3; 2.3% of 360,000 active; purified M. tuberculosis FBA, fluorescence read-out;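 also: 0% = vehicle and 100% = reference inhibitor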
Rv3671c inh – inhibits the M. tuberculosis serine protease Rv3671c; 0.048% of 320,000 active; inhibition, % at 5.96 µM; P9WHR9; in the data active = inhibition above about 38%;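 also: extracellular domain of Rv3671c used as enzyme; 0% = enzyme with DMSO and 100% = no enzyme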
GDH-TPI counter-1 – counter-screen for M. tuberculosis FBA inhibitors: GDH-TPI coupled enzymes; AID 588335; 1.2% of 360,000 active; GDH-TPI coupled enzyme counterscreen, NADH absorbance; inhibition, % at 4.8 µM; in the data active = inhibition above about 30%;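 also: 0% = DMSO wells and 100% = wells lacking the enzyme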
Mtb bLac sens – beta-lactam sensitization of Mtb H37Rv | M. tuberculosis H37Rv growth with meropenem, percent inhibition | inhibition, % at 25 µM | 0.27% of 330,000 active | AID 434955; call rule not given here;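 also: growth measured after seven days incubation then overnight dye step; 0% = bacteria only wells and 100% = bacteria with antibiotic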
RecA splice inh – inhibitors of M. tuberculosis RecA intein splicing. cell-free RecA intein splicing, fluorescence. 0.75% of 290,000 active. inhibition, % (no concentration beside the values); in the data active = inhibition above about 30%;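 also: 0% = vehicle wells and 100% = reference inhibitor control wells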
Target sequence (P9WHJ3 whole entry, looked up, canonical isoform): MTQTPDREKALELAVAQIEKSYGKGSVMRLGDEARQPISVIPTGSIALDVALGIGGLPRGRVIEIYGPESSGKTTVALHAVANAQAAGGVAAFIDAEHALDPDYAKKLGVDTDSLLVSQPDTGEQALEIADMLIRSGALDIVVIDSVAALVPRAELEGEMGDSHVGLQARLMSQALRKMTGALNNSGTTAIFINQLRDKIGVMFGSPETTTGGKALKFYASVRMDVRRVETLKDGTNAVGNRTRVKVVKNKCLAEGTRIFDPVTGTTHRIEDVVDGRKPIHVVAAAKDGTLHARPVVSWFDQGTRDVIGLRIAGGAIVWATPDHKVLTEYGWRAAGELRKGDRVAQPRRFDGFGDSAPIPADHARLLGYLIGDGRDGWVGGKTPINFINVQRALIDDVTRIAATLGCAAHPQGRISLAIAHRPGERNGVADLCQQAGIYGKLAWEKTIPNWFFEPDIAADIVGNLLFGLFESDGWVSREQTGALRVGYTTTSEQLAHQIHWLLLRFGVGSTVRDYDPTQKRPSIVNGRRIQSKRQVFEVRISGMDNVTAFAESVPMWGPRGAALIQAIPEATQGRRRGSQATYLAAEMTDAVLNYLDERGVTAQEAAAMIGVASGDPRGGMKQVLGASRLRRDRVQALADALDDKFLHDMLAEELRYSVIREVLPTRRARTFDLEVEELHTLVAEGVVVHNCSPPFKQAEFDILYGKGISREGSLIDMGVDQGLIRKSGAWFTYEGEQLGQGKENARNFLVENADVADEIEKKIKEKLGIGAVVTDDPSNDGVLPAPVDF
UGM FP inh – blocks M. tuberculosis UGM enzyme | P9WIQ1 | purified UGM, fluorescence polarization probe displacement | inhibition, % at 10 µM | 0.06% of 320,000 active; in the data active = inhibition above about 10%, passing the limit was not always enough
Mtb FBA inh conf – Mtb FBA inhibition, confirmed. shares compounds with FBA Mtb inh. 78% of 5,600 active. inhibition, % at 1 µM. purified M. tuberculosis FBA, fluorescence read-out. AID 651616;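 also: 0% = vehicle wells and 100% = reference inhibitor wells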
GDH-TPI counter-2 – counter-screen for M. tuberculosis FBA inhibitors: GDH-TPI coupled enzyme inhibition | inhibition, % at 1 µM | 81% of 5,600 active | GDH-TPI coupled enzyme counterscreen, fluorescence | shares compounds with FBA Mtb inh; in the data active = inhibition above about 10%
* hit, by the source's call; i = inactive; / = no result given; + = active, no number. Rule as the data show it, unless noted: active = inhibition above about 27%; inactive = the rest.

SMILES	FBA Mtb inh	Rv3671c inh	GDH-TPI counter-1	Mtb bLac sens	RecA splice inh	UGM FP inh	Mtb FBA inh conf	GDH-TPI counter-2
O=S(=O)(NCc1ccccc1)c1ccc(-c2cnc(C3CC3)o2)cc1	27*	-3	3	4	-9	1	+	158*
COc1ccc(-c2nc(C(=O)NCCCN3CCOCC3)cc3c2[nH]c2ccccc23)cc1OC	50*	-5	15	0	0	-1	61*	46*
CC(=O)c1cccc(NC(=S)Nc2cccc3ccccc23)c1	42*	-5	8	-17	2	2	63*	33*
Cc1ccc(-c2cc(C(F)(F)F)c(C#N)c(SCCC#N)n2)o1	31*	-4	6	-1	-4	3	159*	153*
O=C(O)c1ccccc1C(=O)Nc1ccc(-n2nc(C(F)(F)F)cc2C(F)(F)F)cc1	2	9	5	33	-2	1	/	/
Cc1ccc(-c2cc3nc(-c4ccccc4)cc(N)n3n2)cc1	29*	2	26	-8	4	-2	3	1
COc1ccc(OC)c(-n2c(C)ccc2-c2ccc(S(C)(=O)=O)cc2)c1	91*	-1	19	-6	2	-1	87*	97*
COC1C(O)C(O)C(O)C(O)C1O (configuration not stated)	5	/	3	/	/	/	/	/
O=S(=O)(c1cccc(-c2cn3cccnc3n2)c1)N1CCCCCC1	62*	-7	5	-16	3	-2	58*	49*
CCCNC(=O)C(=O)NCC1CCCN1CC (configuration not stated)	29*	9	-3	-3	1	0	18	13*
CCOC(=O)CC1(CC(=O)OCC)NC(=O)c2c(C)sc(C(=O)OCC)c2N1	31*	1	14	-16	0	1	5	3
Cc1ncsc1CCC(=O)N1CCCC(Nc2ccc(C(C)C)cc2)C1 (configuration not stated)	4	6	-3	-21	-3	2	/	/
COc1ccc(CN2CCC[C@]3(N[C@H](c4ccc(C(F)(F)F)cc4)[C@@H]4C(=O)N(C)C(=O)[C@@H]43)C2=O)cc1	0	/	-3	/	/	/	/	/
O=C(COC(=O)CSc1ccc([N+](=O)[O-])cc1)NCCC1=CCCCC1	0	0	9	-6	/	0	/	/
Cc1ccc(F)c(NC(=S)Nc2cccc3ccccc23)c1	46*	-46	7	11	5	1	55*	50*
C[C@@H]1CN([C@@H](C)CO)C(=O)CCCn2nncc2CO[C@H]1CN(C)S(=O)(=O)c1ccc(-n2cccn2)cc1	-1	/	-18	/	/	/	/	/
O=C(N/N=C/c1c(O)n(CCC2=CCCCC2)c(=S)[nH]c1=O)c1ccccc1	4	7	21	38	-4	4	/	/
COc1ccc2oc(C(=O)OCC(=O)NC(C)c3ccccc3)c(C)c2c1 (configuration not stated)	39*	-5	-1	-1	-1	2	127*	85*
CCOC(=O)CCc1c(C)c2ccc(OCC(=O)N(CC)CC)c(C)c2oc1=O	76*	4	0	10	0	-2	18	20*
COc1ccc(-n2c(N)c(C(=O)NCC3CCCO3)c3nc4ccccc4nc32)c(OC)c1 (configuration not stated)	104*	-8	15	13	-3	3	73*	71*
CCOC(=O)c1cn2cccnc2n1	104*	6	11	-7	-2	0	151*	134*
Cc1ccc(NS(=O)(=O)c2ccc(-c3coc(C)n3)cc2)c(Cl)c1	0	/	3	/	/	/	/	/
CCOC(=O)c1nc2cc3n(c(C)c-2c1C)C(C)C(C)=C3C (configuration not stated)	37*	-2	3	-9	-4	1	63*	50*
Cc1cc(C)c(C#N)c(N2CCCC(C(N)=O)C2)n1 (configuration not stated)	57*	2	-3	-6	-4	-1	+	+
COc1ccc(N(C)C(=O)CCC(=O)Nc2ccc3nc(N4CCOCC4)cc(C)c3c2)c(OC)c1	14	-6	6	4	-2	0	/	/
SMILES	FBA Mtb inh	Rv3671c inh	GDH-TPI counter-1	Mtb bLac sens	RecA splice inh	UGM FP inh	Mtb FBA inh conf	GDH-TPI counter-2
O=C(NC1CCCCC1)N(CCN1CCOCC1)Cc1cc2cc3c(cc2[nH]c1=O)OCCO3	31*	5	18	0	-3	-1	98*	79*
CCOC(=O)C1CCCN(C(=O)c2ccc3c(c2)C(C)(C)CCC3(C)C)CC1 (configuration not stated)	-2	/	6	/	/	/	/	/
COc1ccc(NC(=O)c2cc(-c3cc(Cl)ccc3C)n[nH]2)cn1	-3	/	2	/	/	/	/	/
CCCc1nc2ccc(C(=O)OC)cn2c1Cc1ccc(C)cc1	1	/	/	/	/	/	/	/
Fc1ccccc1-c1nc(NCC2CC2)nc2ccsc12	42*	/	4	/	/	/	100*	84*
O=C(NCCc1cn2cccnc2n1)C1CCC(=O)N(Cc2ccccc2F)C1 (configuration not stated)	94*	/	6	/	/	/	60*	39*
O=c1c2ccccc2[nH]c(=S)n1CCCN1CCOCC1	2	11	6	-9	3	-3	/	/
c1coc(-c2ccnc(-n3cccc3)n2)c1	31*	5	2	5	-1	/	147*	129*
O=C(Nc1cc(Cl)ccc1N1CCCC1)C1=NN(c2ccccc2)C(=O)CC1	-5	3	-9	1	-2	-5	/	/
Cc1cn([C@H](C(=O)NCCCCCCCCCCC(=O)N2CCN(C(=O)OC(C)(C)C)CC2)[C@@H](C)O)nn1	1	1	9	-5	/	-5	/	/
O=C(NC(c1ccc(Cl)cc1)c1ccsc1)C1CCN(Cc2ccc(Oc3ccccc3)cc2)CC1 (configuration not stated)	0	/	7	/	/	/	/	/
COc1ccc(C(=O)COc2ccc(F)cc2)c(O)c1	1	-5	5	5	1	-2	/	/
COc1ccc2c(c1)NP(=S)(c1ccccc1)N2C (configuration not stated)	27*	/	2	/	/	/	67*	55*
CCCCCNc1ncnc2c(C)[nH]nc12	-4	/	/	/	/	/	/	/
Clc1cncc(Cl)c1NNc1c2ccccc2nc2ccccc12	39*	-4	3	3	-32	1	81*	66*
C[C@@H]1C(=O)OC[C@H]1NC(=O)OCc1ccccc1	2	4	9	-9	-4	-1	/	/
O=C(CCCCCN1C(=O)c2cccc3cccc(c23)C1=O)NCCCO	33*	-1	18	-1	-3	1	97*	73*
O=C(O)CN1CCNCCN(CC(=O)O)CCNCC1	2	/	3	/	/	/	/	/
COc1ccc(C2C3=C(CCCC3=O)Nc3nc(C(F)(F)F)nn32)cc1OC (configuration not stated)	1	-4	1	6	3	-2	/	/
CN(Cc1c(C(=O)N/N=C/c2cccc(Cl)c2)nnn1-c1nonc1N)c1ccccc1	2	-52	15	0	9	-2	/	/

Screening results as filed in PubChem.
